The structures appear in SMILES notation. Results filed as inconclusive are left out. Active and inactive are the calls of the source. Calls follow the shape of the dose curve; as a rule, active = well fitted inhibition curve with a large enough effect in the repeat runs; inconclusive = weak or mixed curves; inactive = no such curve, though single readings can be large or run the other way.
% is scaled to controls: 0 for no effect and ±100 for the full control effect; potency is read from the fitted curve at half-maximal effect.

Sequence of Cytochrome P450 2C9 (Homo sapiens) (P11712 whole entry, looked up): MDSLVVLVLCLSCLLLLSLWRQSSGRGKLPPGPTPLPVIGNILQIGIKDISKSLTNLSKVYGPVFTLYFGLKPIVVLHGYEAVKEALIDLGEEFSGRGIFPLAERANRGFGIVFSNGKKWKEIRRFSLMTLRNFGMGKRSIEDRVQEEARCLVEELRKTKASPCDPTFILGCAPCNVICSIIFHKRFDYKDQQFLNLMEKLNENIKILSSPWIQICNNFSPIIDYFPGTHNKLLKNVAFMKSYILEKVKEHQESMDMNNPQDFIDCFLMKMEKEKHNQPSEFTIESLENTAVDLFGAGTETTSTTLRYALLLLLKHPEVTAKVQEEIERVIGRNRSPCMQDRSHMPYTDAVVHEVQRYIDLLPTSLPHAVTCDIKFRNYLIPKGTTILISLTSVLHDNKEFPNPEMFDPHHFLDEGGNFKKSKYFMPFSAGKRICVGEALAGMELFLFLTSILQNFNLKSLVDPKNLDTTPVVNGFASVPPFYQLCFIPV

This test addresses Cytochrome P450 2C9 (Homo sapiens) (UniProt P11712). Nature of the test: Cytochrome P450 Family 2 Subfamily C Member 9 (CYP2C9) small molecule antagonists: luciferase reporter qHTS assay (AID 1671198). Also: nearly all actives have a fitted effect of over 50% in size. As to conditions: P450-Glo CYP2C9 enzyme assay, luciferin luminescence; series mostly up to 115 µM; activity change, negative = inhibition: at the top concentration. The text has this: U.S. Tox21 Program National Center for Advancing Translational Sciences [NCATS] U.S. Environmental Protection Agency [EPA] National Institutes of Environmental Health Sciences [NIEHS] National Toxicology Program [NTP] U.S. Food and Drug Administration [FDA] Tox21 Assay Overview: Cytochrome P450 (CYP) enzymes are membrane-bound hemeproteins that play a key role in metabolism of drugs and xenobiotics. Evaluation of the effect of chemicals on CYP isozymes is useful to minimize the adverse drug reactions and toxicities in drug development process. Tox21 chemicals were tested for their effect on CYP enzyme activities by using P450-Glo (TM) screening systems (Promega Corporation, Madison, WI). These systems provide a luminescent method containing proluciferin substrates and are converted to luciferin products by CYP isozymes. The luciferin products formed are detected with a luciferin detection reagent, and the amount of light produced is proportional to CYP activity. P450-Glo (TM) CYP2C9 screening system (Catalog. No. V9790) was used to detect the compounds that interfere in CYP2C9 activity.
Tox21 Assay Protocol Summary: Two ul of enzyme-substrate mix was dispensed into medium binding white/solid 1536-well plates (Greiner Bio-One North America Inc., Monroe, NC) using a BioRaptr Flying Reagent Dispenser (FRD, Beckman Coulter, Brea, CA). […] The assay plates were incubated at room temperature for 10 min. Then 2 ul of NADPH regeneration solution was added to each well of the assay plates using an FRD and incubated at 37C for 1 h. The reaction was stopped by adding 4 ul of detection reagent using an FRD and after 20 min incubation at room temperature the luminescence signal was measured using a ViewLux plate reader (Perkin Elmer, Shelton, CT). Data were expressed as relative luminescence units.
For `C=Cc1c(C)c2cc3[nH]c(cc4nc(cc5nc(cc1[nH]2)C(C)=C5CCC(=O)O)C(CCC(=O)O)=C4C)c(C)c3C=C`, the “activity change, negative = inhibition” value is -6.58% [at 53 µM] (inactive).

As for `CC(C)(C)c1ccc(S)cc1`, the Potency is 31.7 µM (active).

In the case of `CN(C)CCCNCCCN`, the “activity change, negative = inhibition” value is -19.4% (inactive).

Consider `Cc1cc(O)ccc1N`, for which the Potency was 20.1 µM (active).

For the compound `CCCCCCCCCCCCC(=O)O`, the “activity change, negative = inhibition” value was -13.7% (inactive).

On to `O=C(/C=C/c1ccc(O)c(O)c1)O[C@@H]1C[C@](O)(C(=O)O)C[C@@H](O)[C@H]1O`, for which the “activity change, negative = inhibition” value was -13% (inactive).

For the compound `C=CC(=O)OCC(C)OCC(C)OCC(C)OC(=O)C=C` (stereo not given), the Potency was 35.6 µM (active).

On to `O=CNc1ccccc1`, for which the “activity change, negative = inhibition” value is -8.16% (inactive).

Turning to `CCCCCCCCCCCCCCCBr`, the “activity change, negative = inhibition” value was 1.13% [at 53 µM] (inactive).

Regarding `CC(=O)CC(=O)c1ccccc1`, the Potency is 35.8 µM (active).

Regarding `CCN(CC)CCOc1ccc2c(c1)C(=O)c1cc(OCCN(CC)CC)ccc1-2`, the “activity change, negative = inhibition” value is -15% [at 53 µM] (inactive).

Take `CCN1CCC[C@H]1CNC(=O)c1c(OC)ccc(Br)c1OC`: the “activity change, negative = inhibition” value was 2.96% [at 53 µM] (inactive).

As for `Cc1ccc(C(C)c2ccc(C)c(C)c2)cc1C`, the Potency was 11.2 µM (active).

For `CCCCCOC(=O)COc1cc(N2C(=O)C3=C(CCCC3)C2=O)c(F)cc1Cl`, the Potency was 5.64 µM (active).

As for `O=[N+]([O-])c1cc[n+]([O-])cc1`, the Potency is 39.9 µM (active).

With `CCCOc1ccc2nc(NC(=O)OC)[nH]c2c1`, the “activity change, negative = inhibition” value is 4.66% [at 53 µM] (inactive).

Turning to `Nc1nc(N)c2nc(CNc3ccc(C(=O)N[C@@H](CCC(=O)O)C(=O)O)cc3)cnc2n1`, the “activity change, negative = inhibition” value was -13.3% (inactive).

Turning to `Oc1ccc(O)c2c(O)cccc12`, the “activity change, negative = inhibition” value is -17.5% (inactive).

Take `CC[C@H](C)[C@H](N)C(=O)O`: the “activity change, negative = inhibition” value is -1.98% [at 53 µM] (inactive).

For the compound `CC(=O)NCCCS(=O)(=O)O`, the “activity change, negative = inhibition” value is -16.6% [at 53 µM] (inactive).

In the case of `CC(C)CCCCCCOC(=O)c1ccc(C(=O)OCCCCCCC(C)C)c(C(=O)OCCCCCCC(C)C)c1`, the Potency is 71 µM (active).

Consider `c1ccc(OCc2ccc(CCCN3CCOCC3)cc2)cc1`, for which the Potency was 38.9 µM (active).

For the compound `Cl/C(=C\n1cncn1)c1ccc(Cl)cc1Cl`, the Potency is 15.5 µM (active).

Consider `CCCCCOC(=O)c1ccc(O)cc1`, for which the Potency is 36 µM (active).

As to `CC(=O)O[C@@H]1C(=O)O[C@@H]2[C@H]1OC(=O)[C@@H]2OC(C)=O`, the “activity change, negative = inhibition” value is 2.02% [at 53 µM] (inactive).

For the compound `CCCCCCCCCCCCCCCC(=O)OC/C=C(C)/C=C/C=C(C)/C=C/C1=C(C)CCCC1(C)C`, the Potency is 35.6 µM (active).

As for `N#Cc1c(F)cccc1F`, the “activity change, negative = inhibition” value was -12.5% (inactive).

Turning to `CC(C)(C)C1CCCCC1O` (stereo not given), the “activity change, negative = inhibition” value is 9.72% (inactive).

With `ClC(Cl)(Cl)c1ccc(C(Cl)(Cl)Cl)cc1`, the Potency was 39.5 µM (active).

Take `CC1=CC(=O)/C(=C(/C)O)C(=O)O1`: the Potency was 63.3 µM (active).

`CC(=O)c1ccc2c(c1)[C@H](NC(=O)c1ccc(F)cc1)[C@@H](O)C(C)(C)O2`: the Potency was 33.5 µM (active).

On to `C=C(C)C(=O)OCCOc1ccccc1`, for which the Potency is 35.6 µM (active).

For `CCc1nn(C2CCCCC2)c2cc(C3(C#N)CCC(C(=O)O)CC3)ccc12` (stereo not given), the Potency was 20 µM (active).

As to `Oc1ccc(Cc2ccccc2)cc1`, the Potency is 65.7 µM (active).

As to `CCOc1cc(OCC)c(C(=O)CCC(=O)O)cc1OCC`, the “activity change, negative = inhibition” value is -14.8% [at 53 µM] (inactive).

For `O=C(O)c1cn(C2CC2)c2cc(Cl)c(F)cc2c1=O`, the “activity change, negative = inhibition” value is -2.47% [at 53 µM] (inactive).

For `N=C(N=C(N)N)N1CCOCC1`, the “activity change, negative = inhibition” value is -1.25% [at 53 µM] (inactive).

As to `CCCCCc1ccc(N)cc1`, the Potency is 28.3 µM (active).

As to `NCCCN(CCO)CCO`, the “activity change, negative = inhibition” value is 11.4% (inactive).

With `CC(C)(C)c1cc(CO)cc(C(C)(C)C)c1O`, the Potency was 32.3 µM (active).

(Values after PubChem BioAssay (Tox21).)
